Screening data from PubChem.
Hits are enriched below; roughly 2.1% of the tested compounds scored in any of these assays.
Abeta rescue: A-beta toxicity reversal in yeast; 410,000 tested, 0.063% active; yeast expressing A-beta42, growth rescue, OD600, 48 h; response scale: 0% DMSO, 100% iron-clioquinol control; Potency, µM (titrated, usually from 46.1 µM), actives largely listed as activators; note: nearly all actives have a fitted effect of over 55% in size
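Growth rescue measured by 600 nm absorbance after 48 h yeast culture at 30 C with compound. Values normalized between DMSO and an equimolar ferric chloride plus clioquinol control.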
FUS yeast rescue: rescues growth of FUS-expressing yeast. Potency, µM (titrated, usually from 76.6 µM), usual class: activators. S. cerevisiae FUS-expressing, growth rescue, OD600, 24 h. AID 1347120. 390,000 tested, 0.24% active;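 note: plate controls were DMSO vehicle for no effect and reference control for full effect; nearly all actives have a fitted effect of over 55% in size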
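Cultures pregrown in 2.5% raffinose medium are shifted to minimal medium containing 2% galactose to express toxic FUS. Compounds are tested at several concentrations. After 24hr at 30C, growth is quantified at 600 nm absorbance.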
aSyn yeast inh: rescues yeast growth from alpha-synuclein toxicity; Yeast expressing alpha-synuclein, growth rescue, BacTiter-Glo, 24 h; Potency, µM (doses to about 46.1 µM), without a hit: top-dose growth rescue (activation), hits mostly activators; 370,000 tested, 0.14% active; AID 652106; note: % of control where 0% means no effect; nearly all actives have a fitted effect of over 65% in size
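Galactose-induced alpha-syn yeast (OD600=0.02, raffinose-pregrown) + pinned cpd, 24 hr, 30 deg C; growth by BacTiter-Glo luminescence. Growth restoration scores as activation.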
TDP43 rescue: TDP-43 toxicity inhibition in yeast; Potency, µM (top dose mostly 46.1 µM), inactives show at the highest dose growth rescue (activation), usual class: activators; AID 652104; TDP-43 expressing yeast growth rescue, BacTiter-Glo, 24 h; 410,000 tested, 1.8% active; note: % of control where 0% means no effect; nearly all actives have a fitted effect of over 50% in size
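Growth rescue of TDP-43-toxic yeast measured as ATP luminescence (BacTiter-Glo). Cells grown to mid-log in raffinose, induced in galactose at OD600=0.02, exposed to compound 24 hr at 30 deg C.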
Active calls of the source: *; i = inactive; u = inconclusive; x = not tested or not shown; [ ] = remark or other dose. Calls come from the whole dose curve; as a rule, active = well fitted curve in the direction sought with a large enough effect; inconclusive = small, poorly fitted or top-dose-only effect, or another doubt; inactive = no such curve, though single readings can be large; an effect the other way counts as inactive or inconclusive. Potency is the fitted concentration of half-maximal effect.

SMILES	Abeta rescue	FUS yeast rescue	aSyn yeast inh	TDP43 rescue
Cc1ccc(OCC(=O)Nc2ccc(S(=O)(=O)N3CCCCC3)cc2)c([N+](=O)[O-])n1	i	i	1%	-18%[0.397 µM]
Cc1cccc(CSc2cccc3cccnc23)c1	i	i	2%	18µM*
O=C(NC(c1cccnc1)C(F)(F)F)c1cc(COc2ccc3c(c2)CCCC3)on1 (stereo not given)	i	i	12%	20µM*
COc1cccc(C(=O)N2CCN(c3nc4cc(C)cc(C)c4cc3C#N)CC2)c1	i	i	4%	35µM*
Cc1ccccc1CCNC(=O)c1cc(C2CC2)nc2c1cnn2C(C)C	i	i	8%	35µM*
CC(=O)Nc1cc(O)c2nonc2c1O	x	x	-41%	x
S=C(NCc1ccccn1)Nc1ccc(Cl)cc1Cl	i	i	-16%	11µM*
COc1ccc2c(c1C(=O)/C=C/c1ccccc1)OC(C)(C)C=C2	x	i	x	x
CCN(c1ccccc1)S(=O)(=O)c1cc(C(=O)OC(C)C(=O)Nc2ccc3c(c2)OCCO3)ccc1C (stereo not given)	x	18µM*	-2%	-10%
CCOc1ccccc1CNC(=O)CN1C(=O)CCc2cc(S(=O)(=O)N3CCCCC3)ccc21	i	u	x	0%
Nn1c(SCC(=O)NC2CCCCC2)nnc1-c1cc(-c2ccc(F)cc2)n[nH]1	x	i	x	x
S=C(Nc1ccc(Cl)c(Cl)c1)NC1CCCCC1	i	i	-16%	-2%
COc1cc2c(cc1OC)CN(C1CC(=O)N(c3c(C)cccc3C)C1=O)CC2 (stereo not given)	i	i	10%	14µM*
CCCOc1ccc(C(=O)N2CCCc3ccccc32)cc1	i	i	x	11µM*
CCNc1cc2c(cc1O)CCC1C2CCC2(C)C(O)CCC12 (stereo not given)	i	x	14%	u
CC(=O)c1cc(-c2ccc(Cl)c(C(F)(F)F)c2)c(=O)n2c1CCC2	x	i	x	x
CC(C)c1ccc(NC(=O)N2CCOCC2)cc1	i	i	-10%	6%
COc1ccc(Cl)c2sc(N3CCN(C(=O)c4ccco4)CC3)nc12	i	i	17%	18µM*
COc1ccc(Nc2nnc(SCC3CCCCO3)s2)cc1 (stereo not given)	i	i	-18%	11µM*
O=C(CSc1nccc(-c2cccs2)n1)Nc1cccc(Cl)c1	i	i	3%	14µM*
COC(=O)N1C(=O)[C@](c2ccsc2)(C(C)C)N1C(=O)OC	i	i	-5%	20µM*
COCCn1c(C)cc(C(=O)CSc2nnc(-c3cccnc3)n2-c2ccccc2F)c1C	i	20µM*	x	11%
C=CCNC(=S)N1CCN(c2ccccc2Cl)CC1	u	i	-15%	23%
CCOc1ccc(Nc2ncnc3onc(-c4ccc(Cl)cc4)c23)cc1	i	i	x	22µM*
C=C1C2(C(=O)Nc3nccs3)CCC(C2)C1(C)C (stereo not given)	u	i	0%	13µM*
SMILES	Abeta rescue	FUS yeast rescue	aSyn yeast inh	TDP43 rescue
COc1ccc(-c2onc(C)c2-c2ccc(C(=O)OC(C)C)o2)c(O)c1	i	i	12%	14µM*
COc1ccccc1NC(=O)CN1C(=O)COc2ccc(C)cc21	i	i	1%	u
O=C(Cc1ccccc1)NC1CCCCN(Cc2ccc(Cl)cc2)C1=O (stereo not given)	x	i	x	x
c1coc(-c2nnc3sc(Cc4cccs4)nn23)c1	i	10µM*	-4%	-6%
CCN(CC)c1nc(N)c2c(N)nc3c(c2c1C#N)CC(c1ccccc1)O3 (stereo not given)	i	i	4%	-12%
Cc1ccc2c(c1C)NC(=O)CC2c1ccc(Cl)cc1Cl (stereo not given)	i	i	x	35µM*
c1ccc(-c2n[nH]c3c2CCC3)cc1	u	i	7%	u
Cc1ccc(C(=O)Nc2c(C(=O)NCc3ccc(Cl)cc3)sc3nc(C)cc(C)c23)cc1	i	i	x	13%
CC1CCn2c(nc3cc(C(=O)NCc4ccc(OC(C)C)cc4)ccc32)C1 (stereo not given)	i	i	x	-1%
O=C(COc1ccc([N+](=O)[O-])cc1)Nc1cccnc1	i	i	5%	-9%
O=c1[nH][nH]c2c1[C@H](c1ccc(F)cc1)O[C@H](CCC(F)(F)F)C2	i	i	u	20µM*
CCCOc1ccc(F)cc1-c1cc(C(=O)Nc2ccc(OC)c(OC)c2)[nH]n1	i	u	1%	u
Cc1nc2c(OCCC3CCCCC3)cccn2c1N(C)C(=O)CCC1CCCC1	i	i	-50%	35µM*
COc1ccc(Nc2nc3cc(-c4sccc4C)sc3c(=O)n2C)cc1OC	i	u	10%	35µM*
CCn1c(SCC(=O)NN=Cc2c(C)nn(-c3ccccc3)c2C)nnc1-c1ccc(OC)c(OC)c1	x	i	x	x
Cc1nc(C#N)nc(Oc2ccccc2)c1Cl	x	x	5%	x
O=S(=O)(c1cccc2nsnc12)N1CCN(c2ccc(F)cc2)CC1	i	i	-1%	-14%[1.82 µM]
CN(C)c1ccc(/C=C/c2ccnc3ccc(Br)cc23)cc1	x	x	5%	x
O=C(CSc1nnc(-c2cccnc2)n1-c1ccccc1)Nc1cccc2ccccc12	x	i	x	x
Cc1sc2ncnc(N(C)C3CCCCC3)c2c1C	i	i	5%	16µM*
O=c1[nH]/c(=C/c2ccc3c(c2)OCO3)c(=O)[nH]/c1=C\c1ccc2c(c1)OCO2	x	x	-3%	x
CN(Cc1ccccc1F)C(=O)C1CCC(CNS(=O)(=O)c2cccc3cccnc23)CC1 (stereo not given)	x	i	x	x
CC(C)(C)c1ccc(C(=O)NNC(=S)NC(=O)c2cccnc2)cc1	i	u	11µM*	u
CC1CCN(C(=O)CSc2nnc(NC(=O)Nc3ccccc3)s2)CC1	i	i	x	22%
C#CCOCCOCCOCCNc1nc(N2CCN(C(=O)[C@H](CCCCN)n3cc([C@@H](N)C(C)CC)nn3)CC2)nc(N2CCN(C(=O)[C@H](CCCCN)n3cc([C@@H](N)C(C)CC)nn3)CC2)n1 (stereo not given in full)	x	i	x	x
SMILES	Abeta rescue	FUS yeast rescue	aSyn yeast inh	TDP43 rescue
CCOC(=O)CCSc1nc2c(c(C(F)(F)F)c1C#N)CCC2	i	i	8%	13µM*
Cc1ccc(S(=O)(=O)Nc2ccc3c(c2)C(=O)N([C@H](C)CO)C[C@H](C)[C@H](CN(C)C(=O)Nc2cccc4ccccc24)OCCCC[C@@H](C)O3)cc1	i	13µM*	6%	u
CC(C)c1ccc(OCC(=O)NNC(=S)NC(=O)c2ccco2)c(Br)c1	i	i	15%	10µM*
CCc1nc(C)cn1S(=O)(=O)c1ccc(Cl)c(Cl)c1OC	i	i	x	u
Cn1cc(C(=O)CCl)c2ccccc21	i	i	-22%	16µM*
Cc1cccc(C)c1NC(=O)c1ccc(-c2ccc(Cl)cc2Cl)o1	i	i	0%	21%
Nc1c(C(=O)NCc2ccco2)nnn1CC(=O)Nc1ccccc1	i	40µM*	-7%	-3%
COc1cccc(C(C)(O)c2nc(-c3ccc(C)c(C)c3)cs2)c1 (stereo not given)	i	i	-14%	14µM*
